Among the data in PubChem BioAssay (Tox21) are Potency, activity change, negative = cytotoxicity and caspase activation values, retold here.

Results filed as inconclusive are left out. Where a call stands in place of a potency, no number is given. Calls of active or inactive are those of the source. Calls follow the shape of the dose curve; as a rule, active = well fitted curve in the direction sought with a large enough effect in the repeat runs; inconclusive = weak or mixed curves; inactive = no such curve, though single readings can be large; an effect the other way counts as inactive or inconclusive.

One experiment can be described thus: Human pregnane X receptor (PXR) small molecule agonists, qHTS cell viability counter screen (AID 1346977). Also: nearly all actives have a fitted effect of over 50% in size. The settings on record: PXR-Luc HepG2 viability, CellTiter-Fluor, 24 h; series mostly up to 92.4 µM. In a few lines: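 Tox21 qHTS format; PXR-Luc HepG2, 2,000/well, charcoal-stripped FBS 5%. Cpd exposure 24hr. Read: CellTiter-Fluor fluorescence, multiplexed with luciferase.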
(In general: qHTS replaces the single test concentration by a dilution series.)
Turning to `O=C(OC1C[C@H]2CC[C@@H](C1)[N+]21CCCC1)C(O)(c1ccccc1)c1ccccc1` (stereo not given in full), the Potency entry was “inactive”.

Turning to `Cc1ccc2ccccc2c1[N+](=O)[O-]`, the Potency entry is “inactive”.

For `C[C@H]1C[C@H]2[C@@H]3CCC4=CC(=O)C=C[C@]4(C)[C@@]3(F)[C@@H](O)C[C@]2(C)[C@@]1(O)C(=O)COP(=O)(O)O`, the Potency result was “inactive”.

As for `CC(=O)OCC(=O)[C@@]1(O)CC[C@H]2[C@@H]3CCC4=CC(=O)C=C[C@]4(C)[C@@]3(F)[C@@H](O)C[C@@]21C`, the Potency result was “inactive”.

With `CCN(CC)CC(=O)OCC(=O)[C@@]1(O)CC[C@H]2[C@@H]3CCC4=CC(=O)CC[C@]4(C)[C@H]3[C@@H](O)C[C@@]21C`, the Potency result is “inactive”.

As to `O=C(O)c1ccc2c(c1)nc(C(=O)NC1CCN(C3CC3)CC1)n2Cc1cc(-c2ccc(Cl)s2)on1`, the activity change, negative = cytotoxicity was 17.8% [at 19 µM] (inactive).

Take `O=C(O)c1cc(C(=O)O)cc([N+](=O)[O-])c1`: the Potency entry is “inactive”.

`Cc1cc(SC2=C(O)C[C@@](CCc3ccc(N)cc3)(C(C)C)OC2=O)c(C(C)(C)C)cc1CO`: the Potency entry is “inactive”.

In the case of `O=C(Nc1ccccc1)c1cc([N+](=O)[O-])ccc1Cl`, the Potency entry was “inactive”.

As for `CC(C)(C)c1ccc(CCC=O)cc1`, the Potency result was “inactive”.

Regarding `CCCCCC1CCC(=O)O1` (stereo not given), the Potency entry was “inactive”.

As for `CCOCCn1c(N2CCCN(C)CC2)nc2ccccc21`, the Potency entry is “inactive”.

For `C[C@H](CN1CCCC1)C(=O)c1ccc(C(F)(F)F)cc1`, the Potency entry was “inactive”.

With `Sc1nc(S)nc(S)n1`, the Potency entry was “inactive”.

On to `Cc1cc(C)c(C)c(O)c1`, for which the Potency entry is “inactive”.

In the case of `COc1ccc(/C=C/S(=O)(=O)NC(=O)c2ccc(C)cc2Cl)cc1`, the Potency result was “inactive”.

A short description of the next experiment: Caspase-3/7 induction in HepG2 cells by small molecules, qHTS assay (AID 1346978). Also: nearly all actives have a fitted effect of over 15% in size. Conditions: HepG2 caspase-3/7 activation, Caspase-Glo luminescence, 17 h; series mostly up to 92.4 µM. In a few lines: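 Wild-type HepG2 cells, 2,000/well, settled 5 hr at 37 C and 5% CO2, then compound-treated for 17 hr; caspase-3/7 activity read by luminescent Caspase-Glo 3/7 after 30 min at room temperature.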
As to `C=C[Si]1(C)O[Si](C)(C=C)O[Si](C)(C=C)O[Si](C)(C=C)O1` (stereo not given), the Potency entry is “inactive”.

Turning to `Nc1ccccc1Nc1ccccc1`, the Potency entry is “inactive”.

As to `c1ccc(CN(Cc2ccccc2)Cc2ccccc2)cc1`, the Potency entry is “inactive”.

Regarding `N#Cc1ccc(CC(=O)c2cccc(C(F)(F)F)c2)cc1`, the Potency entry is “inactive”.

On to `Cc1cc(N)n(-c2ccccc2)n1`, for which the Potency result is “inactive”.

Consider `COc1cc(CNC(=O)CCCC/C=C/C(C)C)ccc1O`, for which the Potency result is “inactive”.

Consider `CCc1c(C)[nH]c2c1C(=O)C(CN1CCOCC1)CC2` (stereo not given), for which the Potency entry is “inactive”.

`COc1ccc(CN(CCN(C)C)c2ncccn2)cc1`: the Potency result was “inactive”.

`O=C(C1CCCCC1)N1CC(=O)N2CCCc3ccccc3C2C1` (stereo not given): the Potency result is “inactive”.

Regarding `CC(C)C/C=C(\C=O)c1ccccc1`, the Potency result is “inactive”.

For `CC(CN=Cc1ccccc1O)N=Cc1ccccc1O` (stereo not given), the Potency entry was “inactive”.

In the case of `Nc1ncnc2c1ncn2[C@@H]1O[C@H](CO)[C@@H](O)[C@H]1O`, the Potency entry was “inactive”.

In the case of `CC(C)CCCCCOC(=O)CS`, the Potency result is “inactive”.

Take `Cc1ccc(S(=O)(=O)NC(=O)NC2CCCC2)cc1`: the Potency entry was “inactive”.

With `CC1(COc2ccc(CC3SC(=O)NC3=O)cc2)CCCCC1` (stereo not given), the Potency entry is “inactive”.

Turning to `COc1ccc(C(=O)c2ccc(C)cc2)c(O)c1`, the Potency entry was “inactive”.

Regarding `Cc1c(N=C=O)cccc1N=C=O`, the Potency result is “inactive”.

In the case of `Clc1nc2ccccc2nc1Cl`, the Potency entry is “inactive”.

`c1ccc(CCNc2nc(-c3ccccc3)cs2)cc1`: the Potency result was “inactive”.

With `CCc1ccc(C(=O)C(C)CN2CCCCC2)cc1` (stereo not given), the Potency entry is “inactive”.

For the molecule `O=C(Cl)c1ccc(F)c(Cl)c1`, the Potency entry was “inactive”.

On to `O=C(OC1C[C@H]2CC[C@@H](C1)[N+]21CCCC1)C(O)(c1ccccc1)c1ccccc1` (stereo not given in full), for which the Potency result was “inactive”.

As to `Cc1ccc2ccccc2c1[N+](=O)[O-]`, the Potency result is “inactive”.

With `C[C@H]1C[C@H]2[C@@H]3CCC4=CC(=O)C=C[C@]4(C)[C@@]3(F)[C@@H](O)C[C@]2(C)[C@@]1(O)C(=O)COP(=O)(O)O`, the Potency result is “inactive”.

For `CC(=O)OCC(=O)[C@@]1(O)CC[C@H]2[C@@H]3CCC4=CC(=O)C=C[C@]4(C)[C@@]3(F)[C@@H](O)C[C@@]21C`, the Potency entry is “inactive”.

`CCN(CC)CC(=O)OCC(=O)[C@@]1(O)CC[C@H]2[C@@H]3CCC4=CC(=O)CC[C@]4(C)[C@H]3[C@@H](O)C[C@@]21C`: the Potency result is “inactive”.

For `O=C(O)c1ccc2c(c1)nc(C(=O)NC1CCN(C3CC3)CC1)n2Cc1cc(-c2ccc(Cl)s2)on1`, the caspase activation is -0.956% [at 19 µM] (inactive).

Turning to `O=C(O)c1cc(C(=O)O)cc([N+](=O)[O-])c1`, the Potency entry was “inactive”.

On to `Cc1cc(SC2=C(O)C[C@@](CCc3ccc(N)cc3)(C(C)C)OC2=O)c(C(C)(C)C)cc1CO`, for which the Potency entry is “inactive”.

For the molecule `O=C(Nc1ccccc1)c1cc([N+](=O)[O-])ccc1Cl`, the Potency entry was “inactive”.

Take `CC(C)(C)c1ccc(CCC=O)cc1`: the Potency result is “inactive”.

Consider `CCCCCC1CCC(=O)O1` (stereo not given), for which the Potency entry was “inactive”.

For the molecule `CCOCCn1c(N2CCCN(C)CC2)nc2ccccc21`, the Potency result was “inactive”.

Take `C[C@H](CN1CCCC1)C(=O)c1ccc(C(F)(F)F)cc1`: the Potency result is “inactive”.
